Assay results from PubChem BioAssay AID449739 (Vanderbilt High Throughput Screening Facility, 2010).
The whole screen tested about 100,000 compounds, of which about 4,200 (4.2%) were called active. The full list was thinned out, with actives kept by preference. A number with no mark means an inactive call.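 Rule for the calls: active = single-dose well whose peak fluorescence ratio is a statistical outlier from its plate by either plate-standardised score or position-corrected B-score; inactive = the rest.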

Each compound was assayed against Voltage-dependent T-type calcium channel subunit alpha-1H (Homo sapiens) (UniProt O95180) (assay: Cav3.2 calcium influx blockers – cell-based, Fluo-4 calcium fluorescence, FDSS, MLSMR library, primary screen (AID 449739)). Settings: Cav3.2-expressing cells, at 10 µM, active compounds read low.
Voltage-dependent T-type calcium channel subunit alpha-1H (Homo sapiens), sequence (O95180 whole entry, looked up): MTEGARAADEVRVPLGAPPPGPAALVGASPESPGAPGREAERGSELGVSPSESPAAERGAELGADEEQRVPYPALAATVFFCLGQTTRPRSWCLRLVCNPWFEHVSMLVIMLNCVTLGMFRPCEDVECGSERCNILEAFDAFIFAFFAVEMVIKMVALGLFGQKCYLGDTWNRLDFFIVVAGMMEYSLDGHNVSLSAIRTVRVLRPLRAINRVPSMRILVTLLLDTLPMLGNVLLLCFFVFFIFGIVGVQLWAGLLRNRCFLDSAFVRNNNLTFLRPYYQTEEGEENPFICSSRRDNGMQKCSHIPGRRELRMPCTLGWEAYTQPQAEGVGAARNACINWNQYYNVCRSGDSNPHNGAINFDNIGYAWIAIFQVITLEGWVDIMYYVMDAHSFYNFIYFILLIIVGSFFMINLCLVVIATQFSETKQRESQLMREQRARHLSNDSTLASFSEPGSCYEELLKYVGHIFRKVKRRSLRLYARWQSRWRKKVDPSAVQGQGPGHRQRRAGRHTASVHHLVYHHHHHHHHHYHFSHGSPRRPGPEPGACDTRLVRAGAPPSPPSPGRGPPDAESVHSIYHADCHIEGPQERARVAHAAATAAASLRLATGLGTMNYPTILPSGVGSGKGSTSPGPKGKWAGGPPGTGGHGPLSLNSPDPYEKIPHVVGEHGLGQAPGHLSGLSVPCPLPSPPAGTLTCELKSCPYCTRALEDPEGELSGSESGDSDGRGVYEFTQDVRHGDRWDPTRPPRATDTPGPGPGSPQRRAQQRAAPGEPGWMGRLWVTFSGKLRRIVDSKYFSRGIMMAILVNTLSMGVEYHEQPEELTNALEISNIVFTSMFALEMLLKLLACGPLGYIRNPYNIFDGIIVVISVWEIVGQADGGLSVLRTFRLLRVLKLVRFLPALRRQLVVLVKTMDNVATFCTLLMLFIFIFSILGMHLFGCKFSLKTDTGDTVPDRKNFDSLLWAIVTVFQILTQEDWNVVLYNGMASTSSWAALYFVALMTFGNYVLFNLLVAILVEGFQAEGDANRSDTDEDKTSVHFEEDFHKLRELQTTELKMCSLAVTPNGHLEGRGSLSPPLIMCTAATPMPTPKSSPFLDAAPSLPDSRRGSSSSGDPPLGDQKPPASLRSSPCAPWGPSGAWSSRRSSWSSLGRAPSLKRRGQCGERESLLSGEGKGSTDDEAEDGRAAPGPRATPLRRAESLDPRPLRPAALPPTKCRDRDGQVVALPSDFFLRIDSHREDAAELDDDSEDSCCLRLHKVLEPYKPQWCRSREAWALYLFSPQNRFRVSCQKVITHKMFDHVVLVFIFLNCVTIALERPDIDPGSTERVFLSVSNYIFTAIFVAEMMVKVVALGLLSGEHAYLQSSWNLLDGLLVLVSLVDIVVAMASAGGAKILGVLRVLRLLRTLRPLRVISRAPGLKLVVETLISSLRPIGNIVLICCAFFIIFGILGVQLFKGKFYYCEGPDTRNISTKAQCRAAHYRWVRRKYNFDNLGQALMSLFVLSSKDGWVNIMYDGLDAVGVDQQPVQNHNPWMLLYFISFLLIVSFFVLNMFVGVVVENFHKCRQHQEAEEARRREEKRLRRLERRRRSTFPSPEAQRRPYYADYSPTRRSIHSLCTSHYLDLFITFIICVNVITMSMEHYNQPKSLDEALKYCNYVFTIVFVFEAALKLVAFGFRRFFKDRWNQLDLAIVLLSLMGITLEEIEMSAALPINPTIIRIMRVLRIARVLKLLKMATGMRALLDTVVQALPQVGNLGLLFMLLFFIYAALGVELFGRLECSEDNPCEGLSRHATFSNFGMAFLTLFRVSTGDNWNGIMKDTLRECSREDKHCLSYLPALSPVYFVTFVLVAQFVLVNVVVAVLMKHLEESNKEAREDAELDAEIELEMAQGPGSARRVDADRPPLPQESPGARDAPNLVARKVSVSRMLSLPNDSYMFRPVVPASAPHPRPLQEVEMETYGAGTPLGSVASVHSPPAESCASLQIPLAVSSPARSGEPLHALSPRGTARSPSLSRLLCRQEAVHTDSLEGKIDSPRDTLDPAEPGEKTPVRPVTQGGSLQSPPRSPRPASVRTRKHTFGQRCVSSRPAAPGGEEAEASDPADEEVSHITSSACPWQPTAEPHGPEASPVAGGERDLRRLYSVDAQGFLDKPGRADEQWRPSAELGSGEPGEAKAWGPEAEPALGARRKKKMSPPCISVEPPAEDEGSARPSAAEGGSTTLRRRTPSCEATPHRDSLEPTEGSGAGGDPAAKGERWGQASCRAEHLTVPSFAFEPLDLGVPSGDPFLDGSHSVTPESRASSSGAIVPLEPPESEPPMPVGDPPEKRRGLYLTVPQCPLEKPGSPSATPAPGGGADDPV
Compound `NC(=O)N1CCCC1C(=O)Nc1ccc(Cl)c(Cl)c1` (stereo unspecified) has a B-score of -0.377.
With `CCSc1nnc(-c2cc3c(s2)-c2ccccc2CC3)o1` the B-score was 0.187.
In the case of `Cc1nc(C)c(C(=O)N(c2ccc(C)c(C)c2)C(C(=O)NCc2ccco2)c2ccccc2)s1` (stereo unspecified), the B-score is reported as -0.655.
With `O=C(Nc1ccn(Cc2ccc(F)cc2)n1)c1ccncc1` the B-score was 0.582.
`c1ccc(-c2nnc(SCc3nc4ccccc4[nH]3)o2)cc1` gave a B-score of -1.58.
`CN(C)c1ccc(NC(=S)N(CCc2ccccc2)C2CC(=O)N(c3c(Cl)cccc3Cl)C2=O)cc1` (stereo unspecified) was tested, and the B-score was -7.09 (active).
With `Cc1cc2nc(C)n(CCCNC(=O)Nc3ccccc3)c2cc1C` the B-score was -1.52.
Compound `COCCCn1c(SCC(=O)Nc2ccccc2)nnc1-c1ccncc1` has a B-score of -1.03.
Work on `COC(C/C=C/C(=O)[C@@H](C)OCc1ccccc1)OC` yielded a B-score of -1.65.
For `Cc1ccccc1NC(=O)CNc1ccccc1N1CCCCC1`, the B-score was -8.5 (active).
With `O=C(COC(=O)C12CC3CC(CC(C3)C1)C2)NCc1ccco1` the B-score was -0.704.
For `Cc1ccc(C(=O)N/C(=C/C=C/c2ccccc2)C(=O)NCc2ccco2)cc1`, the B-score was -4.77 (active).
`Cc1ccc(-c2cc(=O)c3ccc(Cl)cc3[nH]2)cc1` gave a B-score of -0.0223.
`COC/C=C/C1=CC2=CC(=O)C(C)(OC(=O)CCC(=O)OC)C(=O)C2=CO1` (stereo unspecified) showed a B-score of -0.853.
Compound `COc1ccc(Br)cc1/C=N/n1c(C)nnc1C` has a B-score of 0.564.
Compound `Cc1ccc(C(=O)NC2CCN(C(=O)N3CCOCC3)CC2)cc1` has a B-score of 1.24.
`Cc1cccc(NC(=O)C(C)N2C(=O)C3C4CC(C(Br)C4Br)C3C2=O)c1` (stereo unspecified) was tested, and the B-score was -4.83 (active).
`O=C(CSCc1ccc([N+](=O)[O-])cc1)Nc1cccc(C(=O)Nc2ccccc2C(=O)O)c1` showed a B-score of -1.32.
Work on `CC(=O)N[C@H]1[C@H]([C@H](O)[C@H](O)CO)OC(C(=O)O)=C[C@@H]1O` yielded a B-score of 0.744.
For `N=c1c2c(-c3ccccc3)c(-c3ccccc3)n(Cc3ccccc3)c2ncn1CCCO`, the B-score was -7.3 (active).
In the case of `O=C(O)C1CC=CCC1C(=O)Nc1ccccc1C(=O)N1CCN(c2ccccc2)CC1` (stereo unspecified), the B-score is reported as 0.0959.
With `COC(=O)CN(c1nc(C)c(Cl)c(OC)n1)S(=O)(=O)c1ccc(C)cc1` the B-score was -3.54 (active).
`CC(C)=CCc1c(O)c(CC=C(C)C)c2occ(-c3ccc(O)cc3)c(=O)c2c1O` showed a B-score of -0.844.
`Cc1cc(-c2cccs2)nc(-n2cccc2)n1` gave a B-score of 0.352.
In the case of `COC(=O)c1ccc(C2C(Oc3ccccc3C)C(=O)N2CCc2ccc(OC)c(OC)c2)cc1` (stereo unspecified), the B-score is reported as -2.96.
In the case of `CC(Sc1nc2ccccc2c(=O)n1Cc1ccco1)C(=O)c1ccccc1` (stereo unspecified), the B-score is reported as -4.25 (active).
`CNC(=O)c1[nH]cnc1C(=O)N[C@@H](CC(C)C)C(=O)OCc1ccccc1` gave a B-score of -0.016.
`Cc1ccccc1OCC(=O)NCC(=O)OCC(=O)c1ccc2ccccc2c1` showed a B-score of -0.0134.
`COc1cccc2c1OCC(C(=O)NCc1ccc(Cl)cc1Cl)=C2` was tested, and the B-score was -1.48.
`CC(C)NC(=O)NCCCCCCS(C)=O` (stereo unspecified) showed a B-score of 0.449.
With `Nc1ccc(Nc2ccccc2)cc1` the B-score was 0.472.
With `COc1ccc2c(c1)SC(C)CC2=O` (stereo unspecified) the B-score was -0.0138.
Compound `C#CCOCCOCCOCCNc1nc(N2CCN(C(=O)[C@H](CCC(=O)O)n3cc(C(N)CO)nn3)CC2)nc(N2CCN(C(=O)[C@H](CCCCN)n3cc(C(N)CC(C)C)nn3)CC2)n1` (stereo partly specified) has a B-score of -1.41.
`COc1ccc(-c2[nH]nc(-c3ccccc3)c2-c2nc3ccccc3[nH]2)cc1` was tested, and the B-score was -6.24 (active).
With `O=C(O)CSCc1nc2ccccc2s1` the B-score was 1.19.
For `Cc1c(CCO)c(=O)[nH]n1C(=O)c1c(F)cccc1F`, the B-score was 0.442.
Work on `COc1cccc(CNc2nc3nc4c(c(=O)n3[nH]2)CCC4)c1` yielded a B-score of -0.11.
For `O=C(NC(Nc1nc2ccc([N+](=O)[O-])cc2s1)(C(F)(F)F)C(F)(F)F)c1ccccc1`, the B-score was -8.17 (active).
With `O=C(c1ccco1)N1CCN(C(=O)C2c3ccccc3Oc3ccccc32)CC1` the B-score was 0.29.
Work on `C=CCOC(=O)C1=C[C@@H](c2ccccc2)C[C@@H](OCc2ccc(CO)cc2)O1` yielded a B-score of -1.02.
`CC(C)(C)c1ccc(C(=O)NNC(=O)Cc2ccccc2)cc1` gave a B-score of 0.185.
For `Cc1ccc(C(C(=O)NCc2ccco2)N(CC2CCCO2)C(=O)Cn2nnc3ccccc32)cc1` (stereo unspecified), the B-score was 0.195.
`O=C(CSc1nc2ccccc2o1)N1CCN(c2ccccc2)CC1` was tested, and the B-score was -0.102.
In the case of `CCCn1c(C(O)c2cc(OC)ccc2OC)nc2ccccc21` (stereo unspecified), the B-score is reported as -1.69.
`Cn1c(=O)c2c(nc(SCC(=O)Nc3ccccc3N3CCCCC3)n2C)n(C)c1=O` gave a B-score of -0.936.
Compound `O=C(NNS(=O)(=O)c1ccc(Cl)cc1)C1CCN(Cc2ccccc2)CC1` has a B-score of 0.455.
